DAX1 inh-1: DAX1 (NR0B1) inhibitors, primary screen, cell-based, HEK293, Gal4-DAX1, luciferase luminescence; Nuclear receptor subfamily 0 group B member 1 (Homo sapiens), P51843; HEK293 Gal4-DAX1 luciferase reporter; inhibition, % at 6.75 µM; 0.99% of 340,000 active;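 active = inhibition above the mean over all tested compounds plus 3 SD, cut at about 4.2% in these data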;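 also: 0% = DAX1-transfected cells with DMSO and 100% = empty-vector control cells with DMSO; inhibition shows as a rise in luminescence from relieved DAX1 repression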
ssDAF12 agonist: S. stercoralis DAF-12 nuclear receptor activators, primary screen, cell-based, luminescence, HEK293, GRIP1 co-expression, lit1-tk-luc; Nuclear hormone receptor DAF-12 (Strongyloides stercoralis); HEK293 ssDAF-12/GRIP1 lit1-tk-luc reporter; % of 3 µM dafachronic acid response; activation, % at 6.8 µM; 1% of 370,000 active;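 active = activation above the mean over all tested compounds plus 3 SD, cut at about 0.9% in these data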;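 also: 0% = DMSO-only wells and 100% = 3 µM delta7-dafachronic acid wells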
DAX1 inh-2: DAX1 (NR0B1) inhibitors on StAR promoter, primary screen, cell-based, luminescence, SF-1 (NR5A1), full-length DAX-1; HEK293T StAR-luciferase reporter, SF-1/DAX-1 repression relief; inhibition, % at 6.8 µM; 1.1% of 370,000 active; AID 652010, 2013;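 active = inhibition above the mean over all tested compounds plus 3 SD, cut at about 3.6% in these data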;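 also: 0% = DAX-1 cells with DMSO and 100% = cells lacking DAX-1 with DMSO; higher inhibition means more luminescence from relief of DAX-1 repression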
hcDAF12 agonist: H. contortus DAF-12 nuclear receptor activators, primary screen, cell-based, luminescence, HEK293, lit1-tk-luc reporter; HEK293 hcDAF-12 lit1-tk-luc reporter; 0% DMSO, 100% Δ7-dafachronic acid; activation, % at 6.8 µM; 1.4% of 370,000 active;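 active = activation above the mean of all tested compounds plus 3 SD, cut at about 5.5% in these data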;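 also: 100% = response to 3 µM Δ7-dafachronic acid high control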
hgDAF12 agonist: H. glycines DAF-12 receptor agonists, primary screen, cell-based, luminescence, HEK293, GAL4 fusion, UAS-luciferase; HEK293 GAL4-hgDAF12 UAS-luciferase reporter, agonist luminescence; normalized to butyrate control; 1.8% of 370,000 active; Nuclear hormone receptor DAF-12 (Heterodera glycines), GAL4 fusion; AID 687014, 2013; activation, % at 6.8 µM;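 active = activation above a cutoff set at the mean of all screened compounds plus 3 SD, cut at about 10% in these data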;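 also: 0% = DMSO wells and 100% = sodium butyrate wells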
DAX1 inh confirm: DAX1 (NR0B1) inhibitors relieving SF-1 repression, confirmation, cell-based, luminescence, HEK293T, full-length DAX-1, SF-1 activated StAR promoter. shares compounds with DAX1 inh-2. HEK293T StAR-promoter luciferase reporter, SF-1/DAX-1 repression. inhibition, % at 6.8 µM. 87% of 2,400 active;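 active = inhibition above the average of every tested compound plus 3 SD, cut at about 3.8% in these data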;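 also: 0% = DAX-1 cells with DMSO and 100% = no DAX-1 control cells with DMSO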
Target sequence (P51843 whole entry, looked up): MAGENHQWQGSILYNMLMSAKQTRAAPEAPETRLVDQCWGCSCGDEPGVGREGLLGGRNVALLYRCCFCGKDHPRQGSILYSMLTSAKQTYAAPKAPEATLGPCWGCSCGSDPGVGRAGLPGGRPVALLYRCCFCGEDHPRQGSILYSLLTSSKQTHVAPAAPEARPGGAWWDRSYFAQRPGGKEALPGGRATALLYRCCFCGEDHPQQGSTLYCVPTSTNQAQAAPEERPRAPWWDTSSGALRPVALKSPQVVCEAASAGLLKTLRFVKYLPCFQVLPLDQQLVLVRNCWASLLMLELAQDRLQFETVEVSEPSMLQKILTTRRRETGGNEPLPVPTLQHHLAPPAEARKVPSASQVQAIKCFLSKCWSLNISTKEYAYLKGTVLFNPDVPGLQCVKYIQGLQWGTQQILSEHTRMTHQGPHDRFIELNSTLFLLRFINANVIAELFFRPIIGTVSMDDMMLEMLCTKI
SF1 mutant ctr: StAR reporter signal changes without DAX1, counter-screen for DAX1 inhibitor project, cell-based, luminescence, AF-2 mutant SF-1, transactivation; shares compounds with DAX1 inh-2; 78% of 2,400 active; HEK293 StAR-luciferase, SF-1 AF2 mutant; inhibition, % at 6.8 µM;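 active = inhibition above the mean of all tested compounds plus 3 SD, cut at about 3% in these data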;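 also: 0% = DAX-1 transfected cells with DMSO and 100% = cells without DAX-1 with DMSO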
LXRb hcDAF ctr: LXR agonists, Gal4 luciferase reporter, confirmation, counter-screen for hcDAF-12 agonist project, cell-based, luminescence, HEK293, H. contortus campaign | shares compounds with hcDAF12 agonist | HEK293 Gal4-LXR tk-luc reporter, 24 h; normalized: DMSO 0%, positive control 100% | activation, % at 6.8 µM | 3,400 tested, under 10 active;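 active = mean percent activation of the reporter above a cutoff set as the average over tested compounds plus their standard deviation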
hcDAF12 conf: H. contortus DAF-12 receptor agonists, confirmation, cell-based, luminescence, HEK293, lit1-tk-luc, triplicate. shares compounds with hcDAF12 agonist. HEK293 hcDAF-12 lit1-tk-luc reporter; % of Δ7-dafachronic acid response. activation, % at 6.8 µM. 61% of 3,400 active. AID 743032, 2013;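 active = mean activation across triplicate tests above the threshold derived from the earlier primary screen, cut at about 5.5% in these data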;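 also: 0% = DMSO only wells and 100% = 3 µM Δ7-dafachronic acid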
hgDAF12 conf: H. glycines DAF-12 receptor agonists, confirmation, cell-based, luminescence, HEK293, GAL4-LBD fusion. activation, % at 6.8 µM. AID 743050, 2013. shares compounds with hgDAF12 agonist. HEK293 GAL4-hgDAF12 luciferase reporter, agonist mode; percent of butyrate response. 80% of 3,300 active;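 active = mean activation over triplicate wells above the hit cutoff derived from the earlier primary screen, cut at about 11% in these data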;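 also: 0% = DMSO low control and 100% = 2 mM sodium butyrate high control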
LXRb DAF12 ctr: LXR agonists, Gal4 luciferase reporter, confirmation, counter-screen for hgDAF-12 agonist project, cell-based, luminescence, HEK293, H. glycines campaign. 3,300 tested, under 10 active. 24 h. activation, % at 6.8 µM. shares compounds with hgDAF12 agonist;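 active = mean activation of the triplicate above a set limit carried over from the primary screen, none filed active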
Numbers without * were called inactive; x = no result shown; ! = not confirmed by another sample. The list is not random: actives were taken first. Their share in the collection is about 4.1%.

SMILES	DAX1 inh-1	ssDAF12 agonist	DAX1 inh-2	hcDAF12 agonist	hgDAF12 agonist	DAX1 inh confirm	SF1 mutant ctr	hgDAF12 conf	LXRb DAF12 ctr	others
Cc1cccc(Nc2n[nH]c(=S)s2)c1C	0	-1	0	2	0	x	x	x	x
Cc1ccc(NC(=O)c2cc(C)no2)cc1	0	-1	1	1	4	x	x	x	x
c1ccc(N=Nc2ccc(C3=NCCO3)cc2)cc1	3	1	11*	7.9*	18*	19*	9.0*	16*	1	LXRb hcDAF ctr=1;hcDAF12 conf=5
CC(=O)c1c(C)n(C)c2ccc(OC(=O)c3ccc([N+](=O)[O-])cc3)cc12	0	-1	0	0	3	x	x	x	x
COc1ccc(-c2nn(-c3ccccc3)cc2N)cc1	2	0	5.3*	4	16*	9.2*	5.8*	16*	0
CSc1ccc(/C=N/NC(=O)c2sccc2C)cc1	1	1.7*	5.8*	7.1*	16*	16*	7.9*	24*	1	LXRb hcDAF ctr=2;hcDAF12 conf=6.6*
N#Cc1ccc(CSc2nc3sc4c(c3c(=O)n2-c2ccc(Br)cc2)CCCC4)cc1	x	-1	0	-1	-1	x	x	x	x
N#C/C(=N\Nc1ccc(Cl)cc1)C(=N)N1CCCCC1	2	1.0*	5.9*	7.8*	15*	15*	11*	19*	1	LXRb hcDAF ctr=2;hcDAF12 conf=6.6*
CCOc1ccc(-n2c(SCc3nc4ccccc4[nH]3)nnc2-c2cccc(Cl)c2)cc1	x	-2	-1	-2	1	x	x	x	x
Cc1ccc(N/N=C(\C#N)C(=O)c2ccsc2)cc1	0	-1	0	0	2	x	x	x	x
CC(C)n1nnnc1C1(C)CN(S(C)(=O)=O)CC(=O)N1Cc1cccc(C(F)(F)F)c1 (stereo unspecified)	x	-1	-1	0	0	x	x	x	x
COC(=O)c1cn(-c2ccc3c(c2)[C@]2(CC(=O)N(C)C2c2ccccc2)C(=O)N3CC(C)C)nn1 (stereo partly specified)	x	-1	0	1	4	x	x	x	x
COc1cc(SC)ccc1C(=O)Nc1ccc(C)cc1	7.1*	2.1*	5.5*	14*	18*	13*	9.9*	20*	1	LXRb hcDAF ctr=2;hcDAF12 conf=13*
Cc1ccc2cc3c(N)c(C(=O)N4CCOCC4)sc3nc2c1	5.1*	1.0*	5.6*	6.2*	16*	12*	5.9*	1	0
O=C(Nc1cccc(Br)c1)c1cc2ccccc2o1	4.3*	0	5.1*	9.1*	26*	12*	7.0*	21*	1	LXRb hcDAF ctr=1;hcDAF12 conf=5.9*
CC/C(=N\NC(=O)c1ccoc1C)c1ccc(C)o1	1	2.1*	7.1*	9.2*	23*	2	3	9	0	LXRb hcDAF ctr=0;hcDAF12 conf=2
Cc1ccc(NC(=O)c2c(C)nc3ccccn23)cc1C	5.6*	-1	5.8*	1	14*	8.9*	6.1*	16*	1
NC(=O)C1(N2CCCCC2)CCN(S(=O)(=O)c2ccc(Cl)s2)CC1	0	-1	0	2	3	x	x	x	x
O=C(OCCN1CCN(C2CN(Cc3cn(Cc4ccccc4Cl)nn3)S(=O)(=O)C2)CC1)c1cc2ccccc2o1 (stereo unspecified)	x	-2	-1	-1	5	x	x	x	x
COc1cc(Cl)ccc1OCc1cc(C(=O)N2CCCC(OC)C2)no1 (stereo unspecified)	1	0	8.1*	4	18*	6.6*	4.1*	17*	1
O=c1c2cc(-c3ccccc3)sc2nc2n1CCC2	x	0	5.4*	4	20*	15*	7.7*	18*	1
O=C(Nc1ccc(SC(F)F)cc1)C1=COCCO1	1	1	4.9*	4	15*	13*	6.8*	14*	1
COC(=O)[C@]12C[C@H](CC(=O)NCc3ccccc3)C(=O)N(Cc3ccco3)C1=C[C@H](COCc1ccccc1)O[C@@H]2C	x	0	-1	0	2	x	x	x	x
S=C(Nc1ccccc1)Nc1nc2ccccc2n1CCOc1ccc(Br)cc1	1	-1	0	-1	-2	x	x	x	x
CCCCNc1c(-c2ccc(SC(C)CC)cc2)nc2ccccn12 (stereo unspecified)	2	2.6*!	5.3*!	6.7*!	11*	6.3*	3.4*	16*	1	LXRb hcDAF ctr=1;hcDAF12 conf=5
Cc1ccc(C=Cc2ccccn2)cc1	4.5*	0	7.5*	3	13*	12*	4.9*	20*	1
CCCCOc1ccc(Cc2c(Cl)nc(SC)nc2N2CCOCC2)cc1	-1	-2	0	-1	0	x	x	x	x
O=C(NC(=S)NCC1CCCO1)c1ccccc1Br (stereo unspecified)	0	-1	0	-1	1	x	x	x	x
Cc1cc(NC(=O)COC(=O)c2ccccc2Cl)no1	0	-1	-1	-2	-1	x	x	x	x
Cc1ccccc1N1CCN(C(=O)CN2C(=O)CC(C)(C)S(=O)(=O)c3ccccc32)CC1	x	-2	-1	-2	1	x	x	x	x
